Measured values from PubChem BioAssay AID2013 (Sanford-Burnham Center for Chemical Genomics, 2009).
The campaign covered roughly 290,000 compounds. About 370 (0.13%) were called active. The full list was thinned out, with actives kept by preference. Measured potencies and affinities stand elsewhere. Unmarked numbers belong to inactive results.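 Rule for the calls: active = spots per cell inhibited over 60%, with over 100 cells counted and total cytoplasm intensity under 500,000; inconclusive = wells with under 100 cells, flagged as likely toxic; inactive = the rest.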

Biological target: G-protein coupled receptor 55 (Homo sapiens) (UniProt Q9Y2T6)
Assay: GPR55 antagonists blocking LPI-driven arrestin recruitment, primary screen, imaging, U2OS, beta-arrestin-GFP, LPI agonist (AID 2013);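 note: U2OS cells stably carrying GPR55 and arrestin-GFP stimulated by 5 µM LPI near EC80; imaged beta-arrestin-GFP aggregate spots per cell after agonist stimulation; plate controls were LPI-stimulated DMSO wells for no effect and DMSO wells without LPI for full effect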
Conditions: U2OS GPR55 beta-arrestin-GFP translocation imaging, LPI antagonism; at 10 µM; active compounds read high

G-protein coupled receptor 55 (Homo sapiens), sequence (Q9Y2T6 whole entry, looked up): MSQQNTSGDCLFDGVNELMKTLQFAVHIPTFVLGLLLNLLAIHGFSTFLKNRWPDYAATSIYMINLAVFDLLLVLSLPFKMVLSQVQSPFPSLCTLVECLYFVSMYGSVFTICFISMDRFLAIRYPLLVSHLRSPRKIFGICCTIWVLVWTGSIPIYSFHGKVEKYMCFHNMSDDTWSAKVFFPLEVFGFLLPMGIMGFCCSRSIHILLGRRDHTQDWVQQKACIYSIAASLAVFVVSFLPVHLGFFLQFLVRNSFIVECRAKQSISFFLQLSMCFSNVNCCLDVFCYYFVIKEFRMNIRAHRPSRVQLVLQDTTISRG

In order of falling inhibition:
1. COc1ccc(CN2CCN(CC(O)Cn3c4ccccc4c4ccccc43)CC2)cc1 (configuration not stated)  50.2%
2. OC(CN1CCN(Cc2ccccc2)CC1)Cn1c2ccccc2c2ccccc21 (configuration not stated)  36.2%
3. CCN(CC)c1ncnc2scc(C3COc4ccccc4O3)c12 (configuration not stated)  31%
4. O=C(c1ccco1)N(CCCN1CCOCC1)c1nc(-c2ccc(F)cc2)cs1  28.3%
5. c1ccc2c(c1)OCC(c1csc3ncnc(N4CCCC4)c13)O2 (configuration not stated)  26.4%
6. Cc1ccc(-c2csc(N(CCCN3CCOCC3)C(=O)c3ccco3)n2)cc1  21.7%
7. c1ccc2c(c1)OCC(c1csc3ncnc(N4CCOCC4)c13)O2 (configuration not stated)  18.5%
8. O=C(CSc1ccccc1C(=O)N1CCCCC1)NCC1CCCCC1  15.6%
9. CCOC(=O)C1=C(C)NC(=O)NC1c1ccccc1Cl (configuration not stated)  14%
10. Cc1ccc(NC(=O)C(OC(=O)c2ccccc2Cl)c2ccccc2)cc1Cl (configuration not stated)  13.2%
11. CN=C1CC(C)(C)CC(=O)/C1=C(/O)CCC(=O)NC  11.2%
12. O=C(Nc1ccccc1Cl)c1cc[n+]([O-])cc1  10.9%
13. CC(=O)Nc1ccc(C2(c3ccc(NC(C)=O)cc3)C(=O)Nc3ccccc32)cc1  10.2%
14. COC(=O)C1=C(C)NC(=O)CC1c1cccc(Cl)c1Cl (configuration not stated)  10%
15. CC(=O)/C=C1\N(C)c2ccc(C)cc2C1(C)C  9.7%
16. CC(=O)Nc1nc(-c2ccc(Cl)cc2)ns1  9.6%
17. Cc1ccc(-c2nnc(Oc3ccc(NC(=O)c4ccccc4)cc3)c3ccccc23)cc1  9.6%
18. CCC(=O)NC(c1ccccc1)c1c(OC(C)=O)ccc2ccccc12 (configuration not stated)  9.1%
19. O=C(N/C=C/c1ccc(Cl)cc1)NCc1ccc(Cl)cc1  9%
20. CC(C)=CC(=O)OCc1csc(CC(=O)Nc2ccccc2C)n1  8.4%
21. CC(C)CCNc1c(-c2cccs2)nc2ccccn12  8.2%
22. C=CCc1c(C)nc(-c2ccccc2)nc1N/N=C(\C)c1ccccc1  8.1%
23. O=C1CC(NC(=O)c2ccc(Cl)cc2)C(=O)N1 (configuration not stated)  8%
24. O=[N+]([O-])c1ccc(C2CNC(c3ccccc3)O2)cc1 (configuration not stated)  7.3%
25. Clc1ccc(-c2nnnn2-c2ccc(Cl)cc2)cc1  7.1%
26. Cc1ccc(/C=C2\C(=O)NC(=O)N2C)o1  6.8%
27. C=CCN1C(=O)N/C(=C/c2ccc(C)o2)C1=O  6.7%
28. Clc1ccc(-n2nnnc2-c2cnc(-c3ccncc3)nc2-c2cccs2)cc1  6.4%
29. Cc1ccc(OCC(O)Cn2c3ccccc3c3ccccc32)cc1 (configuration not stated)  6.3%
30. NS(=O)(=O)c1ccc(NNC(=O)c2ccccc2C(=O)O)cc1  6.3%
31. c1ccc2c(c1)OCC(c1csc3ncnc(N4CCCCC4)c13)O2 (configuration not stated)  6%
32. COc1ccc(-c2nc(-c3cccc(C)c3)nc(Cl)c2C#N)cc1  5.9%
33. Cc1cc(C2(c3ccc(O)c(C)c3)C(=O)Nc3ccccc32)ccc1O  5%
34. COc1cc(C(=O)N2CCN(C(=O)c3cccc4ccccc34)CC2)cc(OC)c1OC  4.5%
35. Cc1ccc(/C=N/NC(=O)c2nnn(-c3nonc3N)c2C(C)C)s1  4%
36. Cc1onc(-c2ccc(Cl)cc2Cl)c1C(=O)/C=C/N(C)C  3.5%
37. CC(=O)Oc1ccc2ccccc2c1C(NC(=O)Cc1ccccc1)c1ccc(Cl)cc1 (configuration not stated)  3.5%
38. COc1ccc(C(CNC(=O)C(C)(C)Oc2ccc(Cl)cc2)N2CCCCC2)cc1 (configuration not stated)  3.2%
39. Cn1c(C(=O)N[C@@H](Cc2ccccc2)C(=O)NCCC(=O)O)cc2cc(Cl)ccc21  2.2%
40. CCOC(=O)/C(C#N)=C\c1cccnc1  0.9%
41. Cc1ccc(N2C(=O)CC(N(CCc3ccccc3)C(=S)Nc3ccc(N(C)C)cc3)C2=O)cc1 (configuration not stated)  0.8%
42. CCSc1ccc(-c2nn(-c3ccccc3)cc2/C=C(/C#N)C(=O)NC)cc1  0.7%
43. CCN1C(=O)N/C(=C/c2ccc(C)o2)C1=O  -0.6%
44. Cc1c(O)nc2sc3ccccc3n2c1=O  -0.7%
45. CCOC(=O)/C(=C\c1ccccc1)C(=O)c1cc(C(C)=O)c(Nc2ccccc2)s1  -0.8%
46. N#Cc1c(Cl)nc(SCc2ccccc2)nc1-c1ccccc1  -1.5%
47. CN1CCN(CC(O)Cn2c3ccccc3c3ccccc32)CC1 (configuration not stated)  -3.3%
48. Cc1ccc(-c2c3c(=O)n(C)c(=O)n(C)c3cn2N2CCOCC2)cc1  -4%
49. CCCSc1ccc(-c2nn(-c3ccccc3)cc2/C=C(/C#N)C(=O)NCCCOC)cc1  -5.1%
50. CCCCCCOc1ccc(OCC(O)CN2C(=O)NC(C)(C)C2=O)cc1 (configuration not stated)  -5.4%
51. CC/C(=C/c1sc2ccc(C)cc2[n+]1CCO)SC  -7.4%
52. Cc1ccc(/C=C2/NC(=O)N(Cc3ccccc3F)C2=O)o1  -7.6%
53. CCCCn1c(N)c(N(CC(C)C)C(=O)C2CCN(C(=O)c3ccc(F)cc3)CC2)c(=O)[nH]c1=O  -8.6%
54. CCn1c(SCC(N)=O)nc2c1c(=O)n(C)c(=O)n2C  -11%
55. CC1CCN(CCc2nc3cc(NS(=O)(=O)c4ccccc4)ccc3n2C)CC1  -11.2%
56. CCn1cnc2sc(C(=O)Oc3cccc(C)c3)c(C)c2c1=O  -14%
57. Cc1ccc2c(c1)C1(C(=O)N2C)N2CC3(C)CN1CC(C)(C2)C3=O (configuration not stated)  -15.5%

With `CCOc1ccc(CN2CCN(CC(O)Cn3c4ccccc4c4ccccc43)CC2)cc1` (configuration not stated) the inhibition was 79.4% (active).
`Cc1ccc(OCCN2CCN(CC(O)Cn3c4ccccc4c4ccccc43)CC2)cc1` (configuration not stated) was tested, and the inhibition was 72.6% (active).
In the case of `CCOC(=O)C1=C(C)NC(C)=C(C(=O)OC)C1c1cccc(Cl)c1Cl` (configuration not stated), the inhibition is reported as 85.2% (active).
For `O=C(c1ccco1)N(CCCN1CCOCC1)c1nc(-c2ccc(Cl)cc2)cs1`, the inhibition was 69.4% (active).
For `CSc1nc(Cl)c(C#N)c(-c2ccc(C)cc2)n1`, the inhibition was 68.5% (active).
